About 79,000 compounds went through this panel and 15% of them were active in at least one assay; those are over-represented in the sample as a whole. A number with no mark means an inactive call. Activity calls are given as the source filed them. No stated cut-off is given here; in the data, active means growth inhibition above about 70%; inactive means the rest. Where a SMILES comes first, the peptide text is derived from it.

The nature of assay [1]: NCI Yeast Anticancer Drug Screen. Data for the rad50 strain (AID 155).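 Further: 0% = growth of vehicle-only cultures of the same strain.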 Particulars: S. cerevisiae rad50 strain growth inhibition; at 50.0 µM; stronger effect = higher value. An outline of the steps: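 Inhibition values express reduced yeast growth in compound-treated cultures relative to vehicle-treated controls.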
Assay [2] can be described thus: NCI Yeast Anticancer Drug Screen. Data for the mec2-1 strain (AID 157). The note with it: S. cerevisiae mec2-1 strain, at 50.0 µM, stronger effect = higher value. An outline of the steps:
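Readout is yeast growth inhibition, normalised to vehicle-treated controls, in the mec2-1 strain exposed to compound.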

Assay [3] in a line: NCI Yeast Anticancer Drug Screen. Data for the sgs1 mgt1 strain (AID 161).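 Further: 0% = growth of cultures given vehicle only.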 Particulars: S. cerevisiae sgs1 mgt1 strain, at 50.0 µM, stronger effect = higher value. An outline of the steps: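 This yeast growth screen uses a strain with defined DNA-repair lesions; compound-treated growth is compared with vehicle-treated growth.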
The nature of assay [4]: NCI Yeast Anticancer Drug Screen. Data for the cln2 rad14 strain (AID 165).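 Further: 0% = growth equal to vehicle treated cultures.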 The note with it: S. cerevisiae cln2 rad14 strain, at 50.0 µM, stronger effect = higher value. An outline of the steps: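 Relative to vehicle controls, growth inhibition of compound-treated cln2 rad14 yeast was recorded.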
Assay [5] in a line: NCI Yeast Anticancer Drug Screen. Data for the bub3 strain (AID 167). Particulars: S. cerevisiae bub3 mutant strain, at 50.0 µM, stronger effect = higher value. An outline of the steps: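 Steps: expose the mutant yeast strain to compound; grow alongside vehicle-treated cultures; measure growth; express inhibition against the vehicle cultures.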
The nature of assay [6]: NCI Yeast Anticancer Drug Screen. Data for the mlh1 rad18 strain (AID 175). The note with it: S. cerevisiae mlh1 rad18 strain growth inhibition; at 50.0 µM; stronger effect = higher value. The method in brief:
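Test agents were incubated with a yeast strain of defined genotype (DNA damage repair defect). Inhibition of growth was derived by comparison with vehicle-exposed cultures.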

`Cc1cc(O)c(/C=N/C(=S)NCCc2ccccc2)c(=O)o1`: the growth inhibition in assay [1] is -4.35%; in assay [2] it was -29.5%; in assay [3], -9.5%; in assay [4], 10.3%; in assay [5], 6.55%; in assay [6], -20.6%.
On to `CC(C)NC(=O)C1CC2C=CC1C2` (configuration not stated), for which the growth inhibition in assay [1] was 7.7%; in assay [2] it was 1.3%; in assay [3] it was 1.75%; in assay [4] it was 3.25%; in assay [5], -9.85%; in assay [6], 14.8%.
With `CCC(C)C(N)C(=O)NC(C(=O)O)C(C)C` (stereo not drawn) (H-Ile-Val-OH; configuration not given here), the growth inhibition in assay [1] is -32.4%; in assay [2] it was -13.6%; in assay [3], -0.2%; in assay [4], -41.9%; in assay [5], -0.25%; in assay [6], -0.4%.
In the case of `N=c1ccccn1CC(O)COc1ccccc1` (configuration not stated), the growth inhibition in assay [1] is -11.2%; in assay [2] it was -9.6%; in assay [3] it was -1.6%; in assay [4], 1.1%; in assay [5], 4.2%; in assay [6], -5.8%.
On to `C=CCSc1ncnc2nc[nH]c12`, for which the growth inhibition in assay [1] was 7.9%; in assay [2] it was -1.3%; in assay [3] it was 1.55%; in assay [4] it was -3.15%; in assay [5] it was -0.45%; in assay [6] it was 9.1%.
For `Cc1cc(Cl)ccc1NC(=O)C1C(=O)C(=O)N(c2ccc(Cl)cc2C)C1=O` (configuration not stated), the growth inhibition in assay [1] is 7.4%; in assay [2] it was -2.3%; in assay [3], 14.8%; in assay [4] it was 13.4%; in assay [5], -18.2%; in assay [6], 17.2%.
Turning to `Cc1c(O)nc(N)[nH]c1=O`, the growth inhibition was 2.65% in assay [1]; -24% in assay [2]; -22.6% in assay [3]; 1.7% in assay [4]; -13.3% in assay [5]; -7.2% in assay [6].
For the molecule `Nc1ncnc2c(C3OC(CO)C(O)C3O)nsc12` (configuration not stated), the growth inhibition in assay [1] was -6.8%; in assay [2], -23.6%; in assay [3], -37.1%; in assay [4] it was -15.2%; in assay [5], -32.1%; in assay [6], -38%.
On to `O=C(c1nc2ccccc2[nH]1)N1CCN(c2ccccc2)CC1`, for which the growth inhibition in assay [1] was 2.95%; in assay [2], -1.55%; in assay [3], -9%; in assay [4], 5.55%; in assay [5] it was 1.35%; in assay [6] it was 7.3%.
Consider `N#Cc1c(N)nc(Nc2cccc3ccccc23)c(C#N)c1C#N`, for which the growth inhibition was 37.7% in assay [1]; 29.7% in assay [2]; 29.1% in assay [3]; 39.9% in assay [4]; 29.4% in assay [5]; 36.8% in assay [6].
In the case of `CNCCCc1cc(-c2ccc([N+](=O)[O-])cc2)n[nH]1`, the growth inhibition in assay [1] was -1.55%; in assay [2], 0.5%; in assay [3], -3.25%; in assay [4], 12.6%; in assay [5], 13.6%; in assay [6], 6.6%.
Consider `COC(=O)CCCCCNC(=O)NCCCCCC(=O)OC`, for which the growth inhibition is 4.6% in assay [1]; -21% in assay [2]; -1.2% in assay [3]; 6.25% in assay [4]; -11.4% in assay [5]; 19.1% in assay [6].
`C[n+]1cccc(C(=O)O)c1-c1ccccc1`: the growth inhibition in assay [1] was 20.4%; in assay [2], 5.9%; in assay [3], 5.85%; in assay [4], -39.5%; in assay [5] it was 4.55%; in assay [6] it was 10.3%.
For the molecule `C=C[Si](Cl)(Cl)c1ccccc1`, the growth inhibition in assay [1] is 15.9%; in assay [2], -2.45%; in assay [3] it was 1.65%; in assay [4], -0.15%; in assay [5], 6.5%; in assay [6], 11.2%.
As for `CC1C[C@]2(C)C(=NCCN)Nc3ccccc3[C@@H]2N(C)c2ccccc21` (some centres not stated), the growth inhibition was -14.4% in assay [1]; -25.6% in assay [2]; -10.8% in assay [3]; -28.6% in assay [4]; -13.2% in assay [5]; 13.3% in assay [6].
With `COc1cc2oc3cc(=O)cc4oc(-c5ccccc5)cc(c2c2c1CCC(c1ccccc1)O2)c43` (configuration not stated), the growth inhibition was 6.75% in assay [1]; 7.9% in assay [2]; -17.4% in assay [3]; 3.6% in assay [4]; -8.7% in assay [5]; -10.2% in assay [6].
In the case of `N#Cc1c(-c2ccc([N+](=O)[O-])cc2)c(C#N)c(=O)n(NS(=O)(=O)c2ccccc2)c1-c1ccccc1`, the growth inhibition was 7.1% in assay [1]; 13.3% in assay [2]; -2.45% in assay [3]; 4.05% in assay [4]; 6.25% in assay [5]; 26.4% in assay [6].
In the case of `CN1c2ccccc2S(=O)(=O)n2c(COc3ccc(Cl)cc3)nnc21`, the growth inhibition was -3.4% in assay [1]; 4.15% in assay [2]; 2.5% in assay [3]; 12% in assay [4]; 3.05% in assay [5]; 2.6% in assay [6].
As for `Cc1cc(Cl)ccc1N=Cc1ccc(C=Nc2ccc(Cl)cc2C)cc1`, the growth inhibition was 14.2% in assay [1]; 3.6% in assay [2]; -5.05% in assay [3]; -1.55% in assay [4]; 10.8% in assay [5]; -0.5% in assay [6].
In the case of `CC1[C@@H]2CC=C3[C@H]4CCC5Cc6nc7c(nc6C[C@@]5(C)C4CC(=O)[C@]32CO[C@]12OC(C)(C)CC2O)CC1CC[C@@H]2C3=C[C@H]4O[C@@]5(O[C@@](C)(CO)C[C@@H]5O)C(C)[C@@]4(O)[C@]3(C)[C@@H](O)CC2[C@]1(C)C7` (some centres not stated), the growth inhibition is 37.5% in assay [1]; 40.9% in assay [2]; 90.7% (active) in assay [3]; 57.2% in assay [4]; 47% in assay [5]; 40.1% in assay [6].
In the case of `CC(C)c1ccc(/C=N\N(C)C)cc1`, the growth inhibition was 2.3% in assay [1]; 2.05% in assay [2]; -13.8% in assay [3]; -5.6% in assay [4]; -2.9% in assay [5]; -1.75% in assay [6].
Take `CCCCNCC1COc2cccc(OCC)c2O1` (configuration not stated): the growth inhibition in assay [1] was 17.1%; in assay [2], -0.1%; in assay [3] it was -2%; in assay [4], 9.7%; in assay [5], -6.75%; in assay [6] it was 4%.
Regarding `CCC(=O)OCCSCCOC(=O)CC`, the growth inhibition is 5.65% in assay [1]; 5.65% in assay [2]; -6.4% in assay [3]; -10.3% in assay [4]; -4.4% in assay [5]; -15.8% in assay [6].
Take `CCCNCCC(=O)Nc1ccccc1C(=O)OCC`: the growth inhibition was 3.15% in assay [1]; -18% in assay [2]; 0.2% in assay [3]; -43.1% in assay [4]; 29.3% in assay [5]; -6.25% in assay [6].
Turning to `C=CCOc1c(C)cc(C)cc1C`, the growth inhibition in assay [1] is 5.3%; in assay [2], -17.4%; in assay [3], -5.95%; in assay [4], -16.3%; in assay [5], -14.8%; in assay [6], -6.85%.
Regarding `N#CNc1nc(N)cc(=O)[nH]1`, the growth inhibition in assay [1] was -4.65%; in assay [2], -23.6%; in assay [3], -2.45%; in assay [4], 3%; in assay [5] it was -27.1%; in assay [6] it was 11.2%.
For the molecule `COc1cc(OC)c2cnc(Cl)cc2c1`, the growth inhibition in assay [1] is 15.4%; in assay [2], -9.1%; in assay [3] it was -5.35%; in assay [4], -41.4%; in assay [5] it was -2.85%; in assay [6], 6.6%.
On to `Cc1cccc(/C=C/c2csnn2)n1`, for which the growth inhibition was -25.1% in assay [1]; -6.75% in assay [2]; -8.4% in assay [3]; 14.6% in assay [4]; -6.05% in assay [5]; -15.2% in assay [6].
Consider `O=[N+]([O-])/C(C(Cl)=C(Cl)Cl)=C1\NCCS1`, for which the growth inhibition in assay [1] was 39.7%; in assay [2] it was 25.5%; in assay [3] it was 40.2%; in assay [4], 9.7%; in assay [5], 34.6%; in assay [6], 42.3%.
For `CC1C(=O)N(c2ccccc2)C1c1ccccc1` (configuration not stated), the growth inhibition in assay [1] is -18.6%; in assay [2] it was -31.3%; in assay [3], -11.9%; in assay [4], -24.6%; in assay [5], 2.95%; in assay [6] it was -19.6%.
As for `CCOC(=O)C[C@@]1(C)C(=O)O[C@H](c2ccccc2)N1C(=O)c1ccccc1`, the growth inhibition in assay [1] is 13.2%; in assay [2] it was 6.4%; in assay [3], 14.2%; in assay [4] it was 29.9%; in assay [5], 11.8%; in assay [6], 15.1%.
As to `CC[N+](C)(CC)CCOC(C)=O`, the growth inhibition in assay [1] is 8.55%; in assay [2] it was -12.1%; in assay [3], -5.95%; in assay [4] it was 11.2%; in assay [5] it was -6.5%; in assay [6] it was 8.3%.
On to `CC(C)N(C(=O)C12CC3CC(CC(C3)C1)C2)C(C)C`, for which the growth inhibition is 24.9% in assay [1]; 0.45% in assay [2]; 8.05% in assay [3]; 13.2% in assay [4]; 20.9% in assay [5]; 6.15% in assay [6].
For the molecule `CCN(CC)CC(Oc1ccccc1)C(=O)c1ccccc1` (configuration not stated), the growth inhibition is -10.2% in assay [1]; -15.7% in assay [2]; 4.75% in assay [3]; -30.1% in assay [4]; -11.4% in assay [5]; -7.4% in assay [6].
Turning to `ClC(Cl)(Cl)C1CCC2CCCC21` (configuration not stated), the growth inhibition in assay [1] is 4.15%; in assay [2], -24.1%; in assay [3], -3.45%; in assay [4] it was 6.1%; in assay [5], -9.1%; in assay [6] it was -0.8%.
Take `COC(=O)c1c2c(C)ccc(C)c2nc2c(C)ccc(C)c12`: the growth inhibition in assay [1] was -5.6%; in assay [2], -41%; in assay [3] it was -2.05%; in assay [4], -15.3%; in assay [5] it was 22.7%; in assay [6], -41%.
With `CC1OC(OCC2OC(Oc3ccc4c(=O)c(-c5ccc6c(c5)OCO6)coc4c3)C(O)C(O)C2O)C(O)C(O)C1O` (configuration not stated), the growth inhibition in assay [1] was 15.1%; in assay [2] it was 3.15%; in assay [3] it was 12.6%; in assay [4], 28.1%; in assay [5], 20.4%; in assay [6], 8.85%.

For the origin of these results see PubChem BioAssay (NCI).
